Among the data in PubChem BioAssay are activity values, retold here.

In assay [1] the target is Tumor necrosis factor receptor superfamily member 10B (Homo sapiens) (UniProt O14763). Put plainly: viability loss of caspase-8 NB7 cells with TRAIL – with/without TRAIL, luminescence panel, confirmation (AID 651596). The conditions noted are these: NB7 neuroblastoma + caspase-8, TRAIL sensitization, NB7 Caspase-8, with TRAIL, mean of runs, at 10 µM, stronger effect = higher value.

Test in assay [2]: as above
Particulars: NB7 neuroblastoma + caspase-8, without TRAIL, NB7 Caspase-8, without TRAIL, mean of runs, at 10 µM.

Structures are written as SMILES.

Sequence of Tumor necrosis factor receptor superfamily member 10B (Homo sapiens) (O14763 whole entry, looked up): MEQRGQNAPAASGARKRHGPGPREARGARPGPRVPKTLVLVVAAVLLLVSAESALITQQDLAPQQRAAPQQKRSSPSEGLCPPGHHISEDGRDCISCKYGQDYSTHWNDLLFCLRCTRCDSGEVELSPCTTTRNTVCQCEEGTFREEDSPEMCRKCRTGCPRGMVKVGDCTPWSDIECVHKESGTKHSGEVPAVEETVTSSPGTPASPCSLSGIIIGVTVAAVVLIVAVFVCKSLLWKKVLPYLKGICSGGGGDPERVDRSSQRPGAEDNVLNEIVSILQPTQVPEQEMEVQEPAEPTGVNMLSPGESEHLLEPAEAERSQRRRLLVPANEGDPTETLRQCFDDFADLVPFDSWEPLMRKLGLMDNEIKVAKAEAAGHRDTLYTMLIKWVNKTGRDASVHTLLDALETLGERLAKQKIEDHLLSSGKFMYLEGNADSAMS

As for `O=C(Nc1nc2ccccc2[nH]1)c1cc2ccccc2o1`, the activity in assay [1] stood at 87.2%; in assay [2], 87%.

`Nc1c(C(=O)N2CCOCC2)sc2nc3c(cc12)CCCC3`: the activity in assay [1] was determined as 67.5%; in assay [2], 63.5%.

Consider `Cc1ccc(C(=O)Nc2ncc(Cc3ccccc3)s2)o1`, for which the values for the activity in assay [1] and in assay [2] were 72.1% and 75%, respectively.

For the compound `Cc1nn(Cc2ccc(Cl)cc2Cl)c(C)c1NC(=O)CCl`, the activity was 95.8% in assay [1] and 97.8% in assay [2].

Regarding `c1csc(-c2ccc(N3CCOCC3)nn2)c1`, the activity in assay [1] turned out to be 69.5%; in assay [2], 69.4%.

For `CC(C)C(=O)N1CCN(c2ccc(NC(=O)c3ccc([N+](=O)[O-])o3)cc2Cl)CC1`, the values for the activity in assay [1] and in assay [2] were 75.4% and 97.5%, respectively.

Consider `Cc1ccnc(NC(=O)c2ccc3c(c2)OCO3)c1`, for which the activity in assay [1] was found to be 82.5%; in assay [2] it was 82.9%.

With `CC(=O)Nc1sc2c(c1-c1nc3ccccc3s1)CN(C(C)C)CC2`, the activity turned out to be 38% in assay [1] and 73.8% in assay [2].

On to `C/C(=N\Nc1nc2ccccc2[nH]1)c1ccc(N2CCOCC2)cc1`, for which the activity in assay [1] came to 80.9%; in assay [2], 74.9%.

As for `COc1ccc(C(=O)Nc2nnc(SCC(=O)NCc3ccco3)s2)c(OC)c1`, the activity in assay [1] came to 65.7%; in assay [2] it was 61.2%.
